{"source": "PubChem BioAssay (NCI)", "note": "Compounds without any hit were thinned out: in the full panel of roughly 83,000, 20% have a hit.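 48-hour exposure, single concentration, 96-well plates; percent growth endpoint where 0 means no net growth. Active: below 10.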 Unmarked numbers belong to inactive results. Calls of active or inactive are those of the source."}
{"tested_on": "ACHN renal", "experiment": "NCI-60 one-dose screen, 48 h (100 = growth as untreated, 0 = no growth, -100 = all killed)", "settings": "10 µM unless noted", "protocol": "Growth inhibition of the ACHN human tumor cell line is measured as a screen for anti-cancer activity. Cells are grown in 96 well plates and exposed to the test compound for 48 hours. Compounds are tested at a single concentration, which is 10^-5 M for most compounds. The reported endpoint is percent growth (GI% or GIPRCNT), where numbers from 0 - 100% represent growth inhibition, and numbers from -100% - 0 represent cell death. For example, a value of 40 represents 60% growth inhibition. A value of 0 means no net growth occurred over the course of the experiment. A value of -40 indicates 40% of cells at the beginning of the experiment died by the end of the experiment. A value of -100 means all cells are dead at the end of the experiment.\nNCI-60 Human Tumor Cell Lines Screen was performed using the standard one-dose NCI protocol, which is described in more detail at https://dtp.cancer.gov/discovery_development/nci-60/default.htm.\nCompounds with GIPRCNT values below 10 were considered active. Activity score was based on GIPRCNT using the following formula: […]\nScore is 0 for GIPRCNT values of 100 or above, 50 for GIPRCNT values of 0, and 100 for GIPRCNT values of -100."}
{"smiles": "CCOC(=O)C1=C(N)Oc2c(sc3c(CC)cccc23)C1c1ccc(F)cc1", "note": "(stereo not given)", "growth": "34.1%"}
{"smiles": "COc1ccc(-c2[nH]ncc2-c2cc3c(c(OC)c2)OCC(=O)N3)cc1", "growth": "36.7%"}
{"smiles": "Cc1ccc(/C=C2\\Oc3ccc(O)c(O)c3C2=O)cc1", "growth": "29.1%"}
{"smiles": "CCN1C(=O)N(CC)C2Nn3c(s/c(=C\\c4ccc([N+](=O)[O-])cc4)c3=O)=NC21", "note": "(stereo not given)", "growth": "74.9%"}
{"smiles": "COc1c(N2CC3CCCN(C(C)=O)C3C2)c(F)cc2c(=O)c(C(=O)N[C@H]3C(O)[C@@H](O)C(CO)O[C@H]3O)cn(C3CC3)c12", "note": "(stereo not given in full)", "growth": "105%"}
{"smiles": "Cc1nn(-c2ccccc2)c(-n2ccnc2)c1/C=N/Nc1nc(-c2ccc(Cl)c(Cl)c2)cs1", "growth": "39.9%"}
{"smiles": "COc1ccc2sc3c(NCCO)nc4ccccc4c3c(=O)c2c1", "growth": "98.1%"}
{"smiles": "COc1ccc2c(c1)/C(=C/c1sc(=S)n(Cc3ccco3)c1O)C=N2", "growth": "40.6%"}
{"smiles": "C(=N/Nc1ncnc2nc[nH]c12)/c1ccccn1", "growth": "23.4%"}
{"smiles": "Cc1ncc(C(=O)Nc2ccc(CN3CCN(C)CC3)c(C(F)(F)F)c2)cc1C#Cc1ccc(N)nc1", "growth": "-20% (active)"}
{"smiles": "CCCCCCCCCCCCCCCCCCOc1ccccc1CCCOP(=O)(O)OCC[N+](C)(C)C", "growth": "84.5%"}
{"smiles": "Cc1cc(=O)oc2cc(OC(=O)CN3CCN(C)CC3)ccc12", "growth": "103%"}
{"smiles": "CN1C(=C2C(=O)OC(C)(C)OC2=O)CCC1C(=O)NCc1ccc(Cl)cc1Cl", "note": "(stereo not given)", "growth": "97%"}
{"smiles": "CCCCNC(=O)Oc1ccc(/C(=C(\\C)c2ccc(Cl)cc2)c2ccc(OCCN3CCCCC3)cc2)cc1", "growth": "94%"}
{"smiles": "O=C(S)CNC(=O)c1ccccc1", "growth": "103%"}
{"smiles": "Cc1onc2c(-c3ccccc3)n[nH]c(=O)c12", "growth": "107%"}
{"smiles": "NC(=O)Nc1ccc2ncnc(Nc3ccc(Cl)cc3)c2c1", "growth": "47.4%"}
{"smiles": "COc1cc(/C=C/c2ccccc2)cc(OC)c1", "growth": "96.6%"}
{"smiles": "COc1cc(OCc2cccc(-c3ccc(C(O)c4nccs4)cc3)c2C)cc(OC)c1CNCCNC(C)=O", "note": "(stereo not given)", "growth": "101%"}
{"smiles": "c1ccc(-c2nc3nonc3nc2-c2ccccc2)cc1", "growth": "53.9%"}
{"smiles": "O=C1c2cccc3cccc(c23)C(=O)N1N1C(=O)c2cccc3c(NC4CCCCC4)ccc(c23)C1=O", "growth": "92.2%"}
{"smiles": "c1ccc(Nc2cc(-c3cccnc3)[nH]n2)cc1", "growth": "91.8%"}
{"smiles": "CCn1cnc2c1c(=O)[nH]c(=O)n2CC1CCC(CNS(=O)(=O)c2ccc(OC3CCOCC3)c(F)c2)CC1", "note": "(stereo not given)", "growth": "72.2%"}
{"smiles": "Cc1cc(=O)[nH]c(=O)n1Cc1cn(-c2c3ccccc3nc3ccccc23)nn1", "growth": "87.4%"}
{"smiles": "COc1ccc(NC(=O)n2nc(/C=C\\c3ccc(O)c(OC)c3)cc2/C=C\\c2ccc(O)c(OC)c2)cc1", "growth": "26%"}
{"smiles": "C[N+]1=C(/C=C/c2ccc(O)c3ncccc23)C(C)(C)c2ccccc21", "growth": "31%"}
{"smiles": "CC1=C([Se]CC(OC(=O)[C@@H](CSSC(C)(C)C)NC(=O)OC(C)(C)C)C(=O)NC(C)(C)C)C(=O)c2ccccc2C1=O", "note": "(stereo not given in full)", "growth": "-83% (active)"}
{"smiles": "COc1ccc2[nH]c(-c3ccccc3)c(/C=C(\\C#N)S(=O)(=O)c3ccccc3)c2c1", "growth": "71.6%"}
{"smiles": "CC/C=C\\C[C@@H](O)C/C=C1/C(=O)C=C[C@H]1C/C=C\\CCCC(=O)OC", "growth": "26.8%"}
{"smiles": "Cc1nc(/N=C(\\N)NC(=O)Nc2cccc(Cl)c2)sc1C", "growth": "78.4%"}
{"smiles": "O=c1ccn(Cc2cn(-c3c4ccccc4nc4ccccc34)nn2)c(=O)[nH]1", "growth": "95.4%"}
{"smiles": "Cc1nn(-c2ccccc2)c(-n2ccnc2)c1/C=N/Nc1nc(-c2ccc(F)cc2)cs1", "growth": "78.9%"}
{"smiles": "O=C1CCC(C(=O)NCCNCCNC(=O)C2CCC(=O)N2)N1", "note": "(stereo not given)", "growth": "112%"}
{"smiles": "COc1ccc(OC)c(/C=C2\\Oc3cc(OCCN4CCC(Cc5ccccc5)CC4)ccc3C2=O)c1", "growth": "99.7%"}
{"smiles": "CCCCNc1nc(NN2C(=O)c3cccc4cccc(c34)C2=O)nc(-n2cnc3ccccc32)n1", "growth": "81.3%"}
{"smiles": "O=C(O)c1cn(C2CC2)c2cc(N3CCN(C(=O)Nc4nc(-c5ccc(Cl)cc5)cs4)CC3)c(F)cc2c1=O", "growth": "6.02% (active)"}
{"smiles": "COc1ccc(NC2=C(Br)C(=O)C(C)=C(C)C2=O)cc1", "growth": "85.6%"}
{"smiles": "CCOC(=O)NCCc1ccccc1", "growth": "110%"}
{"smiles": "CNC(C)[C@H]1CCC2C3CCC4C[C@@H](N(C)C(=O)c5ccccc5)CC[C@]4(C)C3CC[C@@]21C", "note": "(stereo not given in full)", "growth": "46.9%"}
{"smiles": "Cc1ccc(C(=O)NN2C(=O)CSC2c2cccc([N+](=O)[O-])c2)cn1", "note": "(stereo not given)", "growth": "92.2%"}
